Source: PubChem BioAssay
Rows were chosen to be rich in hits. Some 1.6% of all compounds tested hit in one or more screens of this group.
KCNQ2 pot – enhances the rat KCNQ2 potassium channel; 310,000 tested, 0.54% active; AID 2239; B-score at 10 µM; CHO-K1 KCNQ2, FluxOR thallium flux fluorescence; active compounds read high; O88943;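 active = fluorescence ratio B-score at least 3 SD of library B-scores, with initial fluorescence B-score within 3 of them, cut at about 5.3 in these data; same plate scores as AID 2156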;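 note: B-score of peak minus minimum over baseline fluorescence ratio after K+ and Tl+ stimulus; positive B-score means potentiation of KCNQ2 with more thallium influx and brighter signal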
Target sequence (O88943 whole entry, looked up): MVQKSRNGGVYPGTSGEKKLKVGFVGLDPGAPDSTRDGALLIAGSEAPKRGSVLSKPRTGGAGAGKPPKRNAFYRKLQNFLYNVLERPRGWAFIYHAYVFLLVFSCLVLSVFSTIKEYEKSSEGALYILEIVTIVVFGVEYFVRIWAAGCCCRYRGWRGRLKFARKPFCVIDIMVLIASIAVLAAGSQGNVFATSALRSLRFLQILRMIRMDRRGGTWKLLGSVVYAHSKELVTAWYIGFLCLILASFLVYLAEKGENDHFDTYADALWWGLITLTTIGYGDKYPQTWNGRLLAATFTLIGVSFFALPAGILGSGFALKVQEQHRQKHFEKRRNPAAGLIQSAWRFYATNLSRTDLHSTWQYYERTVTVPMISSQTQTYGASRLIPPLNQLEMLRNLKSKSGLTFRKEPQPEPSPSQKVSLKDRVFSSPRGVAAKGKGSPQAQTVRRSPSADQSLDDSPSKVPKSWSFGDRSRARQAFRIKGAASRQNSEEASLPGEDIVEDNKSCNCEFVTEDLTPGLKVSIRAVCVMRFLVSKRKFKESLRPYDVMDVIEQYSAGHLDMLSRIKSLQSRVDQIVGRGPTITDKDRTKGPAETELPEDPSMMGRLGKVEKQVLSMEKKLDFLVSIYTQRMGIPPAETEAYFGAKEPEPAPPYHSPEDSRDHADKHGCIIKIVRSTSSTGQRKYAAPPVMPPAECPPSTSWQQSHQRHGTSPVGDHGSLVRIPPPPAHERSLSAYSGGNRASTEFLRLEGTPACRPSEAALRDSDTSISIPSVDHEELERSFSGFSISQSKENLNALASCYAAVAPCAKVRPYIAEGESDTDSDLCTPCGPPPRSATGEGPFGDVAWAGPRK
KCNQ2 block – KCNQ2 (rat) channel inhibition; CHO-K1 KCNQ2, FluxOR thallium flux, 20 min; active compounds read low; 310,000 tested, 1.1% active; AID 2156; O88943; B-score at 10 µM;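 active = fluorescence ratio B-score at most minus 3 library SDs, with starting brightness B-score within 2 library SDs, cut at about -5.5 in these data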
Kir21 confirm – confirmation of mouse Kir2.1 potassium channel inhibitors; AID 2032; shares compounds with KCNQ2 pot; Kir2.1-expressing cells, FluxOR thallium flux fluorescence; active compounds read low; Tl flux remaining, % of negative control (active compounds read low), % at 10 µM; 2,300 tested, 41% active;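 active = Primary-screen hit whose thallium flux fell at least 3 control SD below untreated wells in both duplicates, with normal baseline fluorescence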;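 note: 0% = blank wells without stimulus and 100% = stimulated no-compound controls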
HEK293 Tl flux – alters thallium flux in parental HEK293 cells, Kir2.1 counter-screen | shares compounds with KCNQ2 pot | FluxOR thallium flux fluorescence; 0% = unstimulated blank wells | FluxOR signal as % of negative control (100 = no effect), % at 10 µM | 2,300 tested, 19% active | AID 2105;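 active = dye signal at least 3 control SD above or below untreated wells in both duplicates, raw fluorescence within 3, either direction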;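 note: percent is based on the flux ratio of peak minus minimum fluorescence over baseline F0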
CHO-K1 ctr – parental CHO-K1 activity in KCNQ2 potentiator counter-screen. shares compounds with KCNQ2 pot. 1,200 tested, 43% active. parental CHO-K1 cells, FluxOR thallium flux fluorescence; zero = vehicle mean+3SD, 100% = vehicle-minus-blank window. AID 2282. activity increase over 3SD of controls, % at 10 µM;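 active = signal rise of at least 3 SD above the untreated control mean, in both duplicate wells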;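 note: counter screen of KCNQ2 potentiator hits so any rise reflects channel-independent effects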
KCNQ1 pot spec – tests whether KCNQ2 potentiators also act on human KCNQ1; 1,200 tested, 28% active; activation over 3SD threshold, % at 10 µM; CHO KCNQ1 stable, FluxOR thallium flux fluorescence; beyond 3SD, as % of vehicle-control signal; AID 2283; shares compounds with KCNQ2 pot;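 active = fluorescence ratio rise of at least 3 SD of vehicle wells above their mean, in both replicate wells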;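 note: 0% = vehicle mean plus 3 SD and 100% = vehicle minus unstimulated blank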
KCNQ2 pot confirm – confirmation of rat KCNQ2 potassium channel potentiators | shares compounds with KCNQ2 pot | CHO-KCNQ2 cells, FluxOR thallium flux fluorescence | 1,200 tested, 68% active | potentiation, less the hit threshold, % at 10 µM;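 active = fluorescence ratio rising 3 SD or more over the vehicle control mean in both replicates, plus primary screen hit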;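 note: peak minus minimum thallium fluorescence divided by baseline after K/Tl stimulus; 0% = vehicle mean plus 3 SD and 100% = vehicle minus unstimulated blank difference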
Kir21 spec – tests whether KCNQ2 potentiators also affect mouse Kir2.1 | shares compounds with KCNQ2 pot | HEK293 Kir2.1, FluxOR thallium flux fluorescence | activity over 3SD threshold, % at 10 µM | 1,200 tested, 2% active | AID 2345;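 active = fluorescence ratio rise of at least 3 SD above the vehicle-control mean, seen in both replicates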;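 note: 0% = vehicle mean plus 3 SD and 100% = vehicle minus no-stimulus blank window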
KCNQ2 W236L pot – KCNQ2 potentiators acting on retigabine-insensitive rat KCNQ2 W236L mutant. shares compounds with KCNQ2 pot. CHO KCNQ2-W236L, automated patch clamp current. current increase over 3SD of negative controls (%), active compounds read high, % at 25 µM. 940 tested, 10% active. AID 2558;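 active = current increase at least 3 SD of the untreated controls above them in both duplicate recordings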
* hit, by the source's call; i = inactive; / = no result given.

SMILES	KCNQ2 pot	KCNQ2 block	Kir21 confirm	HEK293 Tl flux	others
O=C(Nc1ccc(F)cc1)c1ccc(CSc2ccc(Cl)cc2)o1	7.19*	i	i	i	CHO-K1 ctr=2.2*;KCNQ1 pot spec=90.1*;KCNQ2 pot confirm=-9.1;Kir21 spec=-43.8;KCNQ2 W236L pot=i
Cc1cccc(CC(=O)NC2CCCCCC2)c1	6.71*	i	i	i	CHO-K1 ctr=-6.0;KCNQ1 pot spec=-37.4;KCNQ2 pot confirm=11.0*;Kir21 spec=-33.9;KCNQ2 W236L pot=i
CN1C(=O)/C(=C/c2ccccc2F)Sc2ccc(C(=O)N3CCCC3)cc21	/	i	/	/
CC(C)(C)n1nnnc1C(c1cccnc1)N(Cc1ccccc1)Cc1cccs1 (configuration not stated)	/	i	/	/
CSc1ccc(CC(=O)N2CCC(n3nccc3NC(=O)C3CC3)CC2)cc1	1.22	i	/	/
Cc1ccc(C(NC(=O)Nc2ccccn2)C(Cl)(Cl)Cl)cc1F (configuration not stated)	/	i	/	/
Brc1ccc(CSc2nccn2-c2ccccc2)cc1	/	i	/	/
C=CCn1c(SCC(=O)NCCO)nc2sc(C)c(C)c2c1=O	/	i	/	/
O=C(c1cccc(F)c1F)N1CCCC1	0.93	i	/	/
Cc1ccc(C2CC2C(=O)NNC(=S)Nc2cccc(Cl)c2)cc1 (configuration not stated)	18*	i	i	i	CHO-K1 ctr=-2.5;KCNQ1 pot spec=-4.8;KCNQ2 pot confirm=83.9*;Kir21 spec=-36.5;KCNQ2 W236L pot=i
COc1cccc(CC(=O)Nc2ccc3c(c2)CCC3)c1	6.03*	i	i	i	CHO-K1 ctr=-14.1;KCNQ1 pot spec=-18.1;KCNQ2 pot confirm=12.3*;Kir21 spec=-29.9;KCNQ2 W236L pot=i
Cc1ccc2c(CN3CCCCC3C)cc(=O)oc2c1C (configuration not stated)	24*	i	i	i	CHO-K1 ctr=-3.2;KCNQ1 pot spec=-17.8;KCNQ2 pot confirm=-26.7;Kir21 spec=-32.1
COc1ccc(NC(=O)c2cc3c(=O)n4ccccc4nc3n2C)cc1OC	/	i	/	/
O=C(NC(=S)Nc1ccccc1)c1cc(-c2ccccc2)nc2ccccc12	16.9*	i	i	131.0%*	CHO-K1 ctr=-13.1;KCNQ1 pot spec=-20.7;KCNQ2 pot confirm=1.7*;Kir21 spec=-33.8;KCNQ2 W236L pot=i
C=CCN1C(=O)c2ccc(C(=O)N(CC)CC(=O)Nc3ccc(OC)cc3)cc2C1=O	0.14	i	/	/
CN(C(=O)COC(=O)COc1ccc(Cl)cc1)C1CCCCC1	/	i	/	/
CC(C)c1nc2n[nH]c(N)c2c2c1CCCC2	2.17	i	40.5%*	i
COc1cc(/C=C2/C(=O)NN(c3ccc(C)c(Cl)c3)C2=O)cc([N+](=O)[O-])c1O	/	i	/	/
CCc1c(C)nc(N2CCN(c3ccccc3F)CC2)[nH]c1=O	1.12	i	/	/
Cc1ccc(C(C)C)c(OCCOCCN2CCNCC2)c1	/	i	/	/
COc1ccc(-n2ncc3c2CC(C)(C)CC3NC(=O)c2ccc(OC)o2)cc1 (configuration not stated)	0.01	i	/	/
CCC(C(=O)OCC(=O)Nc1cccc(OC)c1)c1ccccc1 (configuration not stated)	/	i	/	/
OC1CCC(Nc2ncnc3sccc23)CC1 (configuration not stated)	0.88	i	/	/
COc1ccc(CCNC(=O)Cc2ccc([N+](=O)[O-])cc2)cc1OC	/	i	/	/
CCCC(=O)c1c(NCCO)cc(C)oc1=O	/	i	/	/
SMILES	KCNQ2 pot	KCNQ2 block	Kir21 confirm	HEK293 Tl flux	others
O=C(NCc1ccco1)c1ccc(-c2ccc(Cl)cc2)o1	/	i	/	/
CCOC(=O)N1CCN(C(=O)CCCn2c(=S)[nH]c3ccsc3c2=O)CC1	0.46	i	/	/
Clc1ccc2nc(-c3ccc(Cl)nc3)[nH]c2c1	6.9*	i	i	i	CHO-K1 ctr=-6.8;KCNQ1 pot spec=56.6*;KCNQ2 pot confirm=5.7*;Kir21 spec=-16.7;KCNQ2 W236L pot=3.5%*
Cc1cc(/C=N/n2cnnc2)c(C)n1-c1ccc(OCc2ccc(Cl)cc2Cl)cc1	/	i	/	/
COc1ccc(-n2c(-c3ccc(Br)cc3)c[n+]3c2CCc2ccccc2-3)cc1	/	i	59.5%*	74.0%*
COc1cccc(C(=O)NCCS(=O)(=O)N2CC(C)CC(C)C2)c1 (configuration not stated)	0.04	i	/	/
COc1ccc(-c2ccnc3nc(N4CCN(c5ccccc5)CC4)nn23)cc1	/	i	/	/
CC1=CC(C)(C)N(C(=O)CSc2nnc(C)s2)c2ccc(C)cc21	/	i	70.5%*	i
COc1cccc(CNC(=O)[C@@H](C)N2C(=O)N3CCc4c([nH]c5ccc(OC)cc45)C3(C)C2=O)c1 (some centres not stated)	/	i	/	/
COc1cc([N+](=O)[O-])ccc1NC(=O)CSc1n[nH]c(C(C)C)n1	1.37	i	/	/
CC1(CCC(=O)N2CCCC(Nc3ccc(F)cc3)C2)CC1 (configuration not stated)	/	i	51.0%*	i
CCc1cc2ccc(C)c(C)c2nc1SCC(=O)Nc1cc(C)on1	1.1	i	/	/
CCOC(=O)N1CCN(c2c(NCCCN3CCCCCC3)c(=O)c2=O)CC1	/	i	/	/
Cc1noc(C)c1C(=O)OCC(=O)c1c[nH]c2ccccc12	/	i	/	/
CCOC(=O)c1c(-c2ccccc2)oc2ccc(O)c(CN3CCCC3)c12	/	i	26.0%*	i
CN(C)CCN(Cc1ccccc1)C(=O)[C@H](Cc1ccccc1)N1C(=O)c2ccccc2C1=O	0.91	i	69.0%*	i
Cc1cc(C)nc(/N=C(\N)Nc2ccc(C(C)C)cc2)n1	5.52*	i	i	i	CHO-K1 ctr=99.5*;KCNQ1 pot spec=-15.3;KCNQ2 pot confirm=-16.6;Kir21 spec=-41.7
COC(=O)C1=C(C)N(Cc2ccccc2)C(=NCCc2ccccn2)N[C@H]1c1cccc(F)c1	0.46	i	40.0%*	i
Cc1ccc(N2NC(=O)/C(=C\c3cc4c(cc3[N+](=O)[O-])OCO4)C2=O)cc1C	/	i	75.5%*	i
CC(COc1ccccc1Cc1ccccc1)N1CCCCC1 (configuration not stated)	0.23	i	i	i
O=C(CNC(=O)c1ccc(Br)cc1)NCc1cccnc1	0.56	i	/	/
CCCCCCOc1ccc(-c2ccc(C#N)cn2)cc1	1.09	i	/	/
CCN1/C(=C/c2ccc3cc(C)ccc3[n+]2CC)Sc2ccccc21	/	i	/	/
Brc1ccc(/C=N/Nc2ccc3ccccc3n2)cc1	1.59	i	/	/
CC1(C)Oc2ccc(C(=O)N/N=C/c3ccc(O)cc3)cc2NC1=O	/	i	/	/
C=CCNc1nc(NCc2ccccc2)c(C#N)c2c1CN(C)CC2	/	i	42.0%*	i
CCSC1=C(C#N)C(c2ccc(C)o2)CC(=O)N1 (configuration not stated)	/	i	/	/
CCCCOc1ccc(C(=O)NCCOc2cccc(OC)c2)cc1	/	i	/	/
